Source: PubChem BioAssay (Tox21)
Records with an inconclusive call do not appear. Calls of active or inactive are those of the source. The call rests on the fitted dose curve; in most records, active means well fitted curve in the direction sought with a large enough effect in the repeat runs; inconclusive means weak or mixed curves; inactive means no such curve, though single readings can be large; an effect the other way counts as inactive or inconclusive.

Key:
[1] = A CellTox Green Cytotoxicity Assay to monitor cytotoxicity in HEK293 cells - 40 hour (AID 1224871); further: nearly all actives have a fitted effect of over 45% in size; further: potency means the concentration at half of the fitted maximal effect
Summary of the method: (§1)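 Each value comes from one timepoint of a single continuous run in which HEK293 cells with CellTox Green were exposed to compound for up to 40 h at 37 C, dye fluorescence rising with cell death.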

[2] = qHTS RealTime-Glo MT Cell Viability Assay in HEK293 cells - 16 hour (AID 1224872); further: nearly all actives have a fitted effect of over 50% in size; further: potency means the concentration at half of the fitted maximal effect; on activity change, negative = cytotoxicity: top concentration of the series differs between compounds
Summary of the method: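 Homogeneous bioluminescent viability format in HEK293 cells (600 cells/well). Following 5 h at 37 C/5% CO2, 23 nL compound was pintooled; the signal was measured repeatedly during 40 h incubation.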

[3] = qHTS RealTime-Glo MT Cell Viability Assay in HepG2 cells - 8 hour (AID 1224873); further: nearly all actives have a fitted effect of over 55% in size; further: potency means the concentration at half of the fitted maximal effect
Summary of the method: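 Real-time viability: cells seeded at 600 per well together with NanoLuc and cell-permeant prosubstrate, compounds added after 5 h incubation. Luminescence tracked at 0, 8, 16, 24, 32 and 40 h of exposure.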

[4] = qHTS RealTime-Glo MT Cell Viability Assay in HEK293 cells - 40 hour (AID 1224874); conditions: RealTime-Glo luminescence; max response: hits give low values; further: nearly all actives have a fitted effect of over 50% in size; further: potency means the concentration at half of the fitted maximal effect
Summary of the method: (§2)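 qHTS format; HEK293 cells with NanoLuc/prosubstrate reagent, 37 C/5% CO2 for 5 h pre-dosing; compounds 23 nL in DMSO; luminescence at each time point reflects viable cells.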

[5] = A CellTox Green Cytotoxicity Assay to monitor cytotoxicity in HEK293 cells - 24 hour (AID 1224875); further: nearly all actives have a fitted effect of over 45% in size; further: potency means the concentration at half of the fitted maximal effect; on activity change: series mostly up to about 77 µM
Summary of the method: as §1

[6] = A CellTox Green Cytotoxicity Assay to monitor cytotoxicity in HepG2 cells - 16 hour (AID 1224876); further: nearly all actives have a fitted effect of over 45% in size; further: potency means the concentration at half of the fitted maximal effect
Summary of the method: (§3)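 Continuous culture of HepG2 cells with a membrane-impermeant DNA dye; rising fluorescence marks dead cells. Compound exposure lasted up to 40 h at 37 C, with reads every 8 h from 0 h.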

[7] = qHTS RealTime-Glo MT Cell Viability Assay in HepG2 cells - 32 hour (AID 1224877); further: nearly all actives have a fitted effect of over 55% in size; further: potency means the concentration at half of the fitted maximal effect
Summary of the method: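 Cell number in HepG2 cultures estimated from NanoLuc luminescence generated by metabolic reduction of a prosubstrate by living cells. The homogeneous, nonlytic format allowed repeated reads at 0, 8, 16, 24, 32 and 40 h of compound exposure.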

[8] = A CellTox Green Cytotoxicity Assay to monitor cytotoxicity in HepG2 cells - 24 hour (AID 1224878); further: nearly all actives have a fitted effect of over 45% in size; further: potency means the concentration at half of the fitted maximal effect
Summary of the method: as §3

[9] = A CellTox Green Cytotoxicity Assay to monitor cytotoxicity in HepG2 cells - 40 hour (AID 1224879); further: nearly all actives have a fitted effect of over 40% in size; further: potency means the concentration at half of the fitted maximal effect
Summary of the method: as §3

[10] = qHTS RealTime-Glo MT Cell Viability Assay in HEK293 cells - 0 hour (AID 1224880)
Summary of the method: as §2
On the % scale 0 is the no-effect control and ±100 the full control effect.

C[n+]1cc2c3c(ccc2c2ccc4cc5c(cc4c21)OCO5)OCO3
active: Potency [1] 0.465 µM | Potency [2] 0.585 µM | Potency [3] 0.737 µM | Potency [4] 0.585 µM | Potency [5] 0.737 µM | Potency [6] 0.585 µM | Potency [7] 0.928 µM | Potency [8] 0.522 µM | Potency [9] 0.657 µM
inactive: activity change, negative = cytotoxicity [10] -2.48% [at 15.8 µM]

NNc1nc(-c2ccc(N)cc2)cs1
inactive: Potency [1] | Potency [2] | Potency [3] | Potency [5] | Potency [6] | Potency [7] | Potency [8] | Potency [9] | Potency [10]
active: Potency [4] 21.9 µM

C=CC(=O)OCC(CO)(COCC(COC(=O)C=C)(COC(=O)C=C)COC(=O)C=C)COC(=O)C=C
inactive: Potency [10]
active: Potency [1] 27.2 µM | Potency [2] 3.05 µM | Potency [3] 3.42 µM | Potency [4] 2.42 µM | Potency [5] 54.3 µM | Potency [7] 3.84 µM | Potency [8] 48.4 µM | Potency [9] 15.3 µM

Cc1c(C)c2c(c(C)c1O)CCC(C)(COc1ccc(CC3SC(=O)NC3=O)cc1)O2 (centres undefined)
active: Potency [2] 43.6 µM | Potency [4] 43.6 µM
inactive: Potency [1] | Potency [3] | Potency [5] | Potency [6] | Potency [7] | Potency [8] | Potency [10]

O=c1c(-c2ccccc2)c1-c1ccccc1
inactive: Potency [6] | Potency [10]
active: Potency [1] 5.35 µM | Potency [2] 15.1 µM | Potency [3] 23.9 µM | Potency [4] 10.7 µM | Potency [5] 5.35 µM | Potency [7] 15.1 µM | Potency [8] 10.7 µM | Potency [9] 10.7 µM

CC(C)(C)C(=O)OCOC(=O)C1N2C(=O)CC2S(=O)(=O)C1(C)C (centres undefined)
inactive: Potency [1] | Potency [2] | Potency [3] | max response [4] 5.75% | Potency [5] | Potency [7] | Potency [9] | Potency [10]

Oc1c(Cl)cc(Cl)c2cccnc12
inactive: Potency [2] | Potency [3] | Potency [5] | Potency [6] | Potency [7] | Potency [10]
active: Potency [1] 9.52 µM | Potency [4] 8.49 µM | Potency [9] 8.49 µM

O=[N+]([O-])c1cc([N+](=O)[O-])c2ccc(S(=O)(=O)O)cc2c1O
inactive: Potency [1] | Potency [2] | Potency [3] | max response [4] -17.1% | Potency [5] | Potency [6] | Potency [7] | Potency [8] | Potency [9] | Potency [10]

Clc1ccc2nsnc2c1NC1=NCCN1
inactive: Potency [1] | Potency [2] | Potency [3] | max response [4] 0.404% | Potency [5] | Potency [6] | Potency [7] | Potency [8] | Potency [10]
